Laboratory results reported in PubChem BioAssay (EPA / NIEHS).
Inconclusive results are not listed. Activity calls are given as the source filed them. Rule for the calls, unless noted: active = hit-call score of the fitted dose curve at least 0.9, where 1 is the maximum; inconclusive = response in the unintended direction; inactive = score below 0.9.

Tests used:
[1] = IUF_NPC4_neurite_area_120hr: Leibniz Research Institute for Environmental Medicine (IUF) 120-hour Neuronal Morphology Assay for Neurite Area (NPC4) (AID 2284305)
How it was run: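 Neurite area is read out as the mean pixel area, excluding nuclei, of skeletonized TUBB3-positive neurons imaged after 120 h. Primary human neural progenitor spheres differentiated on poly-D-lysine/laminin with compound present from day 0. Activity was referenced to DMSO controls.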

[2] = IUF_NPC2-5_cytotoxicity_72hr: Cytotoxicity Assessment at 72 hours in the Leibniz Research Institute for Environmental Medicine (IUF) Neural Progenitor Cell Migration and Differentiation Assay for Cytotoxicity (NPC2-5) (AID 2284306);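 note: LDH release into supernatant measured by resorufin fluorescence marking membrane damage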
Description: IUF_NPC2-5 is a cell-based, multiplexed assay that uses hNPC, a human primary neural progenitor cells, with measurements taken at 72 or 120 hours after chemical dosing in a 96-well plate. Human neural progenitor cells (hNPC) are generated from human fetal brain cortex at gestational week (GW) 16-19. In the neural progenitor cell migration and differentiation assay (NPC2-5), hNPCs grown as spheres are plated on an extracellular matrix and migrate and differentiate out of the sphere core. The processes radial glia migration, neuronal and oligodendrocyte migration as well as neuronal differentiation, neuronal morphology and oligodendrocyte differentiation are studied using automated phase contrast imaging and automated fluorescence imaging in combination with high content image analysis. In parallel, the cell viability is assessed using an alamar blue viability assay and the cytotoxicity using a lactate dehydrogenase dependent membrane integrity assay.IUF_NPC2-5_cytotoxicity_72hr is one of 12 assay components measured from the IUF_NPC2-5 assay. It is designed to measure the cytotoxicity at 72 hr as assessed by membrane integrity related to the LDH dependent reduction of resazurin to resorufin in the supernatant of each well. The cytotoxicity is measured as fluorescence signal (relative fluorescence unit) in a multiplate reader. Data from the IUF_NPC2-5_cytotoxicity_72hr component was analyzed at the endpoint IUF_NPC2-5_cytotoxicity_72hr in the positive analysis fitting direction relative to the dynamic range and baseline of activity. Using a type of viability reporter, gain-of-signal activity can be used to understand cytotoxicity effects.
Culture protocol: After the cell expansion period the cells are cultured for up to four weeks in which they are passaged every week as described in 3.6. Between one to three days after passaging spheres at a size of 0.3 mm are picked for the test method. For the assessment of neural progenitor cell migration and differentiation, the spheres are plated on poly-D-lysine/laminin coated 96-well flat bottom plates in differentiation medium (N2) to initiate migration and differentiation. Thereby one 0.3 mm big sphere is plated in the middle of a well. The differentiation medium consists of DMEM and Ham's F12 at a ratio of 3 to 1 supplemented with 1% N2 and 1% penicillin and streptomycin. Within 5 days NPCs radially migrate out of the sphere core and differentiate into radial glia cells (nestin positive), neurons (TUBB3 positive), oligodendrocytes (O4 positive) and astrocytes (GFAP positive). Cultivation during the test method is performed at 37C and 5% CO2 at a ph of 7.2-7.6.Exposure: 0.3 mm big hNPC are plated in the already prepared test conditions. Exposure starts at day 0 of differentiation and is continued over five days of differentiation until the experiment is terminated. Cells are fed with fresh medium at day 3 of differentiation. Therefore, half of the test condition solution (e.g. solvent control or compound dilution) is replaced by freshly prepared test condition solution.Test Method: Migration distance and cytotoxicity is determined after 72 hours based on brightfield images of each well. The assay is terminated by the assessment of cell viability and cytotoxicity as well as cell fixation after 120 h. Immunocytochemistry is performed for Hoechst positive nuclei, TUBB3 positive neurons and O4 positive oligodendrocytes. On the ICC images, migration after 120 hours, neuronal and oligodendrocyte number, neuronal morphology and neuron/oligodendrocyte specific migration is assessed. immunocytochemical staining (ICC) generates an image for each sphere. The plates are scanned using an automated high content imaging device and all nuclei and their positions are determined automatically based on their intensity and size. Images are imported to the Omnisphero software to run the image analysis that measures the following endpoints. […]

[3] = IUF_NPC2-5_cytotoxicity_120hr: Cytotoxicity Assessment at 120 hours in the Leibniz Research Institute for Environmental Medicine (IUF) Neural Progenitor Cell Migration and Differentiation Assay (NPC2-5) (AID 2284307);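 for AC50: LDH released into supernatant as membrane damage marker via resorufin fluorescence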
How it was run: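 Human fetal neural progenitor spheres (0.3 mm, GW 16-19 cortex) were plated on poly-D-lysine/laminin in N2 differentiation medium and exposed for 120 h, with half-medium refresh at day 3. LDH release into supernatant was read by resorufin fluorescence.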

[4] = IUF_NPC2-5_cell_number_120hr: Cell Number Assessment at 120 hours in the Leibniz Research Institute for Environmental Medicine (IUF) Neural Progenitor Cell Migration and Differentiation Assay (NPC2-5) (AID 2284308; active = hit-call score of the fitted dose curve at least 0.9, where 1 is the maximum; inactive = score below 0.9;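 note: count of Hoechst-stained nuclei in migration zone around plated human neural progenitor spheres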)
How it was run: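 Primary human fetal neural progenitor spheres (GW 16-19, 0.3 mm) plated on poly-D-lysine/laminin in N2 differentiation medium, exposed from day 0 for 120 h with half-medium refresh at day 3; Hoechst-positive nuclei counted in migration area versus DMSO control.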

[5] = IUF_NPC2-5_viability_120hr: Viability Assessment at 120 hours in the Leibniz Research Institute for Environmental Medicine (IUF) Neural Progenitor Cell Migration and Differentiation Assay (NPC2-5) (AID 2284312; active = hit-call score of the fitted dose curve at least 0.9, where 1 is the maximum; inactive = score below 0.9)
How it was run: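 Alamar blue resorufin fluorescence read after 5 days of differentiation, with compound present from day 0 and replenished at day 3. Primary hNPC spheres on laminin-coated plates, 37C; seven concentrations plus solvent control, fitted against DMSO.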

[6] = VALA_TUBHUV_Agonist_CellCount: Viability Assessment in the VALA Sciences human Umbilical Vein Endothelial Tubule Formation (TUBHUV) Agonism Assay (AID 2284309)
Description: VALA_TUBHUV_Agonist is a cell-based, multiplexed assay that uses human umbilical vein endothelial cells (HUVEC). Measurements were taken 72 hours after chemical dosing in a 96-well plate.VALA_TUBHUV_Agonist_CellCount is the one of two assay components measured from the VALA_TUBHUV_Agonist assay. It is designed to make measurements of viability, a form of viability reporter, as detected with fluorescence intensity signals by HCS Fluorescent Imaging technology. Data from the assay component VALA_TUBHUV_Agonist_CellCount was analyzed at the endpoint, VALA_TUBHUV_Agonist_CellCount, in the positive analysis fitting direction relative to DMSO as the negative control and baseline of activity. Using a type of viability reporter, loss-of-signal activity can be used to understand viability. To generalize the intended target to other relatable targets, this assay endpoint is annotated to the cell cycle intended target family, where the subfamily is cell count.
This HUVEC-HDF assay was designed to detect chemical suppression of tubulogenesis, i.e. antagonism. To measure tubulogenesis antagonism, HUVEC cells were co-cultured with HDF cells at a 1:3 ratio for 3-days in 10 ng/ml VEGF (i.e., favorable conditions with growth factors), then changed to assay medium containing 10 ng/ml VEGF and ToxCast compounds for an additional 3-day period. […]

[7] = VALA_TUBHUV_Antagonist_CellCount: Viability Assessment in the VALA Sciences human Umbilical Vein Endothelial Tubule Formation (TUBHUV) Antagonism Assay (AID 2284310)
How it was run: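 HUVEC co-cultured with HDF (1:3) 3 days in 10 ng/ml VEGF, then 3 days with compounds in VEGF medium. Fixed, nuclear stain and CD31 immunofluorescence, imaged; cell counts fitted versus 0.1% DMSO, loss of signal read as lower viability.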

[8] = VALA_MIGHUV2_Bcatenin: VALA Sciences human Umbilical Vein Endothelial Cell Migration (MIGHUV) Assay, Nuclear Translocation of beta-Catenin after Recovery (AID 2284315)
How it was run: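 HUVEC (4000 cells/well) scratch-wounded, dosed within 30 min over 6 concentrations in triplicate, recovered 24 h. After fixation, Hoechst and anti-beta-catenin immunofluorescence imaged for nuclear CTNB. Gain of signal versus 0.1% DMSO.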

[9] = VALA_MIGHUV2_WoundArea: VALA Sciences human Umbilical Vein Endothelial Cell Migration (MIGHUV) Assay, Area of Scratch Wound after Recovery (AID 2284316)
How it was run: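 HUVEC seeded at 9000 cells/well, scratched after 24 h; test chemical added within 30 min, 6-point concentration response in triplicate (0.1% DMSO vehicle). After 24 h wound recovery, cells fixed and Hoechst-stained nuclei in wound area imaged; Cytochalasin D reference control.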

IYD (gene 389434) = assay: CCTE_GLTED_hIYD: CCTE's human Iodotyrosine Deiodinase (xIYD) Inhibition Assay, Great Lakes Toxicology and Ecology Division (GLTED) Lab (AID 2284317);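 note: cell-free human IYD enzyme made in baculovirus insect cells; iodide freed from monoiodotyrosine measured by cerium arsenite color change at 420 nm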
How it was run: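 Human IYD expressed in a baculovirus-insect cell system was incubated 3 h with monoiodotyrosine and test chemical. Released iodide, separated on Dowex columns, was quantified by the Sandell-Kolthoff reaction at 420 nm; plates were normalized to MNT and DMSO/NaOH controls.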

**Q.** For CO/N=C(/C(=O)OC)c1ccccc1COc1ccccc1C, which outcome [1] is on record?
**A.** inactive

**Q.** What about the outcome [2] of the same compound?
**A.** inactive

**Q.** What about the outcome [3] of the same compound?
**A.** inactive

**Q.** And the AC50 [4]?
**A.** 19.7 µM (active)

**Q.** And the outcome [5]?
**A.** inactive

**Q.** For CCOP(=S)(OCC)SCSCC, which outcome [1] is on record?
**A.** inactive

**Q.** And the outcome [2]?
**A.** inactive

**Q.** What about the outcome [3] of the same compound?
**A.** inactive

**Q.** What about the outcome [4] of the same compound?
**A.** inactive

**Q.** What about the outcome [5] of the same compound?
**A.** inactive

**Q.** With O=C(O)C(F)(OC(F)(F)C(F)(F)C(F)(F)F)C(F)(F)F (stereo unspecified) as the compound, how does the AC50 [1] read?
**A.** 0.338 µM (active)

**Q.** And the outcome [2]?
**A.** inactive

**Q.** And the outcome [3]?
**A.** inactive

**Q.** And the outcome [4]?
**A.** inactive

**Q.** What about the outcome [5] of the same compound?
**A.** inactive

**Q.** What does the source list for CC(C)(C)c1ccccc1OP(=O)(Oc1ccccc1)Oc1ccccc1?
**A.** outcome [1]: inactive; outcome [2]: inactive; AC50 [3]: 1.98 µM (active); outcome [4]: inactive; outcome [5]: inactive

**Q.** With CCOc1ccc(C(C)(C)COCc2cccc(Oc3ccccc3)c2)cc1 as the compound, how does the outcome [1] read?
**A.** inactive

**Q.** And the outcome [2]?
**A.** inactive

**Q.** And the outcome [3]?
**A.** inactive

**Q.** And the outcome [4]?
**A.** inactive

**Q.** And the outcome [5]?
**A.** inactive

**Q.** Which results are given for Cc1ccc(N)cc1N?
**A.** outcome [6]: inactive; outcome [7]: inactive; outcome [8]: inactive; outcome [9]: inactive

**Q.** With O=c1ssc(Cl)c1Cl as the compound, how does the outcome (IYD (gene 389434)) read?
**A.** inactive

**Q.** Which outcome [1] does the source give for O=S1(=O)OCC2C(CO1)C1(Cl)C(Cl)=C(Cl)C2(Cl)C1(Cl)Cl (stereo unspecified) here?
**A.** inactive

**Q.** What about the outcome [2] of the same compound?
**A.** inactive

**Q.** And the outcome [3]?
**A.** inactive

**Q.** What about the outcome [4] of the same compound?
**A.** inactive

**Q.** And the outcome [5]?
**A.** inactive

**Q.** For CCCCCCCc1ccc(O)cc1, which AC50 (IYD (gene 389434)) is on record?
**A.** 52.4 µM (active)

**Q.** Which outcome [1] does the source give for O=P(Oc1ccccc1)(Oc1ccccc1)Oc1ccccc1 here?
**A.** inactive

**Q.** What about the outcome [2] of the same compound?
**A.** inactive

**Q.** What about the outcome [3] of the same compound?
**A.** inactive

**Q.** And the outcome [4]?
**A.** inactive

**Q.** What about the outcome [5] of the same compound?
**A.** inactive

**Q.** For CCCCc1ccc(O)cc1, which outcome (IYD (gene 389434)) is on record?
**A.** inactive

**Q.** Which outcome [1] does the source give for CCCCOCCOP(=O)(OCCOCCCC)OCCOCCCC here?
**A.** inactive

**Q.** What about the outcome [3] of the same compound?
**A.** inactive

**Q.** And the outcome [4]?
**A.** inactive

**Q.** And the outcome [5]?
**A.** inactive

**Q.** For CCCCC(CC)COP(=O)(Oc1ccccc1)Oc1ccccc1 (stereo unspecified), which outcome [1] is on record?
**A.** inactive

**Q.** What about the outcome [2] of the same compound?
**A.** inactive

**Q.** What about the outcome [3] of the same compound?
**A.** inactive

**Q.** And the outcome [4]?
**A.** inactive

**Q.** And the outcome [5]?
**A.** inactive
